Results as given in PubChem BioAssay AID624330 (Southern Research Specialized Biocontainment Screening …, 2012).
The whole screen tested about 340,000 compounds, of which about 2,100 (0.62%) were called active.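 Rule for the calls: active = first-screen hits whose inhibition reached a set limit at any dose in the follow-up dose series; inconclusive = inhibition above the set first-screen limit but never retested; inactive = the rest.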 The list is a sample of the results. Results with a measured potency or affinity are listed apart.

Biological target: Rac GTPase-activating protein 1 (Homo sapiens) (UniProt Q9H0H5)
Experiment: blockers of MgcRacGAP-driven Rac1 GTP hydrolysis – biochemical, ADP Hunter fluorescence, primary and confirmatory, confirmation (AID 624330);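 note: fluorescence reports GDP produced by GAP-driven GTP hydrolysis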
Conditions: MgcRacGAP-stimulated Rac1 GTP hydrolysis, at 30 µM, active compounds read high, GST-tagged Rac1 F28L mutant substrate

Sequence of Rac GTPase-activating protein 1 (Homo sapiens) (Q9H0H5 whole entry, looked up): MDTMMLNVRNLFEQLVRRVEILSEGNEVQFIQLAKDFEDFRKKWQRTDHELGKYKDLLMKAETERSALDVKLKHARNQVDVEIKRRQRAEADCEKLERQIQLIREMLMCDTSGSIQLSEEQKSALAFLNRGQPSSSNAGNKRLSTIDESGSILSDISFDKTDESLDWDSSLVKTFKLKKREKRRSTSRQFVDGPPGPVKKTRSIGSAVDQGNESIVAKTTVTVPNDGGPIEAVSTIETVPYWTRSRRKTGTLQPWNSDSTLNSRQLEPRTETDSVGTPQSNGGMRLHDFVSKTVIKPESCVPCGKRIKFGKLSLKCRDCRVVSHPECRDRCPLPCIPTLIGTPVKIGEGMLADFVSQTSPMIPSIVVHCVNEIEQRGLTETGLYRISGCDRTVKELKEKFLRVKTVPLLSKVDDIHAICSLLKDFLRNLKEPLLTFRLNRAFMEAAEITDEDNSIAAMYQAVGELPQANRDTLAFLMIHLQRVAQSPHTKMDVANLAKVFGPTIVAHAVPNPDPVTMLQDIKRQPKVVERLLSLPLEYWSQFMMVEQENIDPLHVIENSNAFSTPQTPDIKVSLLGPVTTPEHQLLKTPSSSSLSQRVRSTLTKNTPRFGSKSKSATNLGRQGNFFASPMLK

inhibition, inactive:
Brc1ccc(-c2ncc3ccccn23)cc1 14.6%
COc1ccc(-c2ncc3ccccn23)cc1 14.9%
COc1cc(OC)cc(-c2ncc3ccccn23)c1 29.5%
Clc1ccc(-c2ncc3ccccn23)cc1 6.65%
Fc1ccc(-c2ncc3ccccn23)cc1 -4.81%
c1ccc(-c2ncc3ccccn23)cc1 12%
CCN(CC)C(=O)[C@H]1CC(CC(=O)NC(C)(C)C)C(=O)N2CCc3c([nH]c4ccccc34)[C@]12C (some centres not stated) 6.38%
O=C(Nc1ccon1)Nc1ccc(Cl)cc1Cl 2.26%
Cc1ccc(-c2nc3ncccc3o2)cc1NC(=O)CC(C)C 4.77%
CC(NC(=O)NC1CCCCC1)C(c1cccs1)N1CCN(C)CC1 (configuration not stated) 1.37%
COc1ccc(CNC(=O)Cn2cc([N+](=O)[O-])nc2C)cc1 2.29%
O=C(O)CCC(=O)N1CCN(c2ncccn2)CC1 1.98%
O=C(CN1C(=O)C2CCCCC2C1=O)N1CCN(c2ncccn2)CC1 (configuration not stated) 5.06%
COc1ccc2c(C)cc(=O)sc2c1 5.61%
O=C(Nc1cccc(NC(=O)c2ccccc2)n1)c1ccccc1 8.99%
Cc1cc(NC(=O)CN2CCCC(C)C2)no1 (configuration not stated) 20.7%
O=C(CN1CCCCC1)Nc1ccc(S(=O)(=O)NC2CCCCC2)cc1 5.84%
CC1CCN(CC(=O)Nc2ccc(S(=O)(=O)N3CCC(C)CC3)cc2)CC1 23%
CCN1CCN(CC(=O)Nc2cc(C)on2)CC1 29.4%
Cc1cc(NC(=O)CN2CCCCCCC2)no1 18%
Cc1cc(NC(=O)CN2CCCCC2)no1 22.2%
COc1ccc(S(=O)(=O)N2CCOCC2)cc1C(=O)N(C)CCOc1ccc(Cl)cc1 6.35%
O=C1C2C3C=CC(O3)C2C(=O)N1Cc1ccncc1 (configuration not stated) 1.25%
CN(CC1COc2ccccc2O1)C(=O)c1ccc(Cl)c(S(=O)(=O)N2CCCCCC2)c1 (configuration not stated) 7.88%
NS(=O)(=O)c1ccc(Nc2nc(-c3ccc4ccccc4c3)cs2)cc1 -0.69%
CC(=O)Nc1ccc(-c2csc(Nc3ccc(S(N)(=O)=O)cc3)n2)cc1 -2.9%
Cc1cc(NS(=O)(=O)c2ccc(Nc3nc(-c4ccc(C)c(C)c4)cs3)cc2)no1 12.2%
Nc1ccc(Nc2nc(-c3cc4ccccc4oc3=O)cs2)cc1 47.4%
CC(=O)Nc1ccc(Nc2nc(-c3cc4ccccc4oc3=O)cs2)cc1 4.39%
COc1ccc(-c2csc(Nc3ccc(S(N)(=O)=O)cc3)n2)cc1 15.2%
Oc1ccc(-c2csc(Nc3ccc4c(c3)OCO4)n2)c(O)c1 10.8%
COc1ccc(-c2csc(Nc3ccc(S(=O)(=O)Nc4cc(C)on4)cc3)n2)cc1 11.9%
Cc1cc(=O)[nH]c(N/N=C/c2c(C)nn(-c3ccccc3)c2Cl)n1 0.59%
CN=c1scc(-c2ccc(Cl)cc2)n1C 3.57%
CC(C(=O)OCC(=O)N1CCCCC1)N1C(=O)c2ccccc2C1=O (configuration not stated) 2.6%
CC1CCN(S(=O)(=O)c2cn(CC(=O)N3CCN(C)CC3)c(=O)c3ccccc23)CC1 -14%
O=C(CSc1ccc(-c2cccc([N+](=O)[O-])c2)nn1)N1CCCCC1 9.68%
CC(C)(C)S(=O)(=O)N1C[C@H]2CC/C=C\C/C(c3ccccc3)=C\2[C@@H]1CCO 2.11%
CC(C)c1ccc(NC(=O)COC(=O)C2CCCCC2)cc1 1.49%
O=C(NC1CCN(C(=O)N2c3ccccc3Sc3ccccc32)CC1)c1ccccc1Cl 23.6%
O=C(NC1CCN(C(=O)N2c3ccccc3Sc3ccccc32)CC1)c1ccco1 1.56%
CC1C(=O)C(C)C(c2cc(Cl)ccc2O)NC1c1cc(Cl)ccc1O (configuration not stated) 6.05%
CCC[C@H]1CN(c2ccccc2)C(=O)[C@@H]1CC(=O)Nc1ccc(Br)cc1 13.1%
COc1ccccc1-n1c(=O)c2c3c(sc2n2c(SC(C)C)nnc12)CCC3 14.9%
COC(=O)CSc1nnc2n(-c3ccc(OC)cc3)c(=O)c3c4c(sc3n12)CCCCC4 7.39%
CCSc1nnc2n(-c3ccc(OC)cc3)c(=O)c3c4c(sc3n12)CCCC4 -3.51%
COc1ccccc1-n1c(=O)c2c3c(sc2n2c(SC)nnc12)CCC3 11.3%
O=C(OCC(=O)N1CCc2ccccc21)c1ccncc1 3.21%
CCC(CC)CN1CCC(CN2CCNC(=O)C2=O)CC1 0.28%
COc1cc(C(C)=O)ccc1OC(=O)c1cc2cccc(OC)c2oc1=O 2.6%
COc1ccc(NC(=O)c2cc3cc(OC)ccc3oc2=O)cc1 7.32%
CC(=O)Nc1ccc(OC(=O)c2cc3cc(Br)ccc3oc2=O)cc1 10.4%
COc1cccc2cc(C(=O)Oc3ccccc3)c(=O)oc12 15.6%
COc1cccc2cc(C(C)=O)c(=O)oc12 -3.65%
O=C(Oc1ccccc1)c1cc2ccccc2oc1=O -4.44%
CCOc1ccccc1OC(=O)c1cc2ccccc2oc1=O 9.21%
COc1ccc(NC(=O)c2cc3ccccc3oc2=O)cc1 20.1%
CCN(CC)S(=O)(=O)c1ccc(C(=O)Oc2cc(C)[nH]c(=O)c2[N+](=O)[O-])cc1 0.7%
CCc1cccc(NS(=O)(=O)c2c(C)nc3scc(C)n3c2=O)c1 1.2%
C[C@@H]1CN([C@H](C)CO)C(=O)c2cc(NC(=O)Nc3ccc(F)cc3)ccc2O[C@@H](C)CCCCO[C@H]1CN(C)Cc1ccc(C(=O)O)cc1 10.2%
COc1ccc(N2C(=NC(=O)C3CC3)SC3CS(=O)(=O)CC32)cc1Cl (configuration not stated) 8.01%
Cc1ccsc1C(=O)OCC(=O)NC1CCCCC1 -3%
